Screening results as filed in PubChem.
Compounds with a hit are over-represented: about 27% of the library has one in this group of screens.
Cav3 T inh: human Cav3.2 channel inhibition, primary screen; O95180; Cav3.2-expressing cells, Fluo-4 calcium fluorescence FDSS; stronger effect = lower value; B-score at 10 µM; 100,000 tested, 4% active; AID 449739;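 active means single-dose well whose peak fluorescence ratio is a statistical outlier from its plate by either plate-standardised score or position-corrected B-score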
CYP2C9 activ: increases human cytochrome P450 2C9 activity; P11712; recombinant CYP2C9, luciferin-H conversion, luminescence; stronger effect = higher value; factor 1 = untreated enzyme, 0 = blocked; activation factor at 5 µM; 96,000 tested, 1.4% active; AID 1024;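 active means activation factor of 2 or more for CYP2C9 at a 5 µM dose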;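 further: 0 = sulfaphenazole-blocked wells and 1 = vehicle-only wells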
Target sequence (P11712 whole entry, looked up): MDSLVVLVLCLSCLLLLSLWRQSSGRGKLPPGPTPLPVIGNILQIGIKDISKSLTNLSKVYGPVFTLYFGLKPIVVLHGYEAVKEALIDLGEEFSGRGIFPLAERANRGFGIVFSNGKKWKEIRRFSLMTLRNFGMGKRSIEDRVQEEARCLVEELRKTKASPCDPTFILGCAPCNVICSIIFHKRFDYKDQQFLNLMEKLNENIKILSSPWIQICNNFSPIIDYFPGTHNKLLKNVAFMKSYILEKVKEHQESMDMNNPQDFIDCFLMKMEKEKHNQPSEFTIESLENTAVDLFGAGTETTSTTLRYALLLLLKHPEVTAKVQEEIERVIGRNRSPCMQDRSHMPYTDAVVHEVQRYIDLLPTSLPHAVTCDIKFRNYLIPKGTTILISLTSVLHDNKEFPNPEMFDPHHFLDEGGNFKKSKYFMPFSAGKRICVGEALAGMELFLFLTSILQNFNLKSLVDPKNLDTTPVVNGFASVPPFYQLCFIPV
CYP2C9 inh: human CYP2C9 inhibition; P11712; CYP2C9 Supersomes, luciferin-H conversion, luminescence; inhibition, % at 5 µM; 96,000 tested, 20% active; AID 777;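 active means blocking of liver enzyme CYP2C9 beyond about 50% at 5 µM, limit read from the data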
CYP2C19 inhib: human CYP2C19 inhibition; P33261; CYP2C19 Supersomes, luciferin-H EGE luminescence, 30 min; inhibition, % at 5 µM; 96,000 tested, 21% active; AID 778;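 active means CYP2C19 inhibition above a set limit at 5 µM in the primary screen, cut at about 50% in these data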;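 further: plate controls were negative control wells for no effect and 2.5 mM tranylcypromine positive control for full effect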
CYP2C19 act: activators of human cytochrome P450 2C19; activation factor at 5 µM; P33261; recombinant CYP2C19, luciferin-H EGE luminescence; stronger effect = higher value; 0 = fully inhibited enzyme, 1 = untreated enzyme; 96,000 tested, under 10 active;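 active means activation factor of at least 2 at 5 µM in the primary screen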;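 further: 0 = wells with 2.5 mM tranylcypromine and 1 = vehicle-only wells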
Numbers without * were called inactive; x = no result shown; ! = not confirmed by another sample.

SMILES	Cav3 T inh	CYP2C9 activ	CYP2C9 inh	CYP2C19 inhib	CYP2C19 act
COC(=O)[C@@H]1C[C@]2(OC(=O)c3ccccc3)C=CC(=O)C[C@@H]2N1C(=O)OCc1ccccc1	-0.17	x	x	x	x
CC(=O)NN1C(=O)/C(=C\c2ccccc2)SC1=S	1.1	0.9	14	42	0.6
COc1ccc(CCNC(=O)CN(C)S(=O)(=O)c2cccc3nsnc23)cc1OC	0.61	0.6	43	9	0.9
O=C1NC(c2ccccc2)=C(c2nc3ccccc3s2)C(c2ccc(F)cc2)N1 (centres undefined)	-5.1	0.5	50*	55*	0.5
O=C(NC1CCCCC1)C(c1ccccc1)N(C(=O)Cc1ccsc1)c1ccccc1 (centres undefined)	-0.35	1	1	-4	1
O=C(NCc1ccc(F)cc1)C(c1ccncc1)N(C(=O)c1csnn1)C1CC1 (centres undefined)	0.3	0.8	19	54*	0.5
C[C@@H](C(=O)NCc1ccc(S(C)(=O)=O)cc1)[C@@H]1C[C@@]1(C)[C@@H](NC(=O)OCc1ccccc1)c1ccccc1	-1.7	x	x	x	x
O=C1CC(c2cccc(Br)c2)c2cc3c(cc2N1)CCC3 (centres undefined)	x	0.5	55*	29	0.7
CCCS(=O)(=O)N1CCC(C(=O)NCc2ccccc2Cl)CC1	0.93	1.6	-60	-2	1
CC(C)(Oc1ccc(Br)cc1)C(=O)N1CCc2ccccc21	-0.3	0.8	18	21	0.8
COC(=O)c1cc(OC)c(OC)cc1NC(=O)Cn1nnc(-c2ccccc2Cl)n1	-0.56	0.8	19	14	0.9
O=C(Nc1ccc(N2CCOCC2)cc1)c1cccnc1	-0.74	x	x	x	x
Cc1cnn(CCC(=O)NNC(=S)Nc2ccccc2)c1	-0.9	0.9	7	3	1
O=C(CSc1ncn(-c2ccccc2)n1)Nc1nc2ccccc2s1	-3.1	0.4	65*	65*	0.4
O=C(/C=C/c1cccs1)Nc1nc(-c2ccccc2)cs1	0.022	0.2	85*	70*	0.3
Cc1ccc(SC(C)C(=O)Nc2ccc(S(=O)(=O)N3CCOCC3)cc2)cc1 (centres undefined)	-4.1	0.4	60*	37	0.6
FC(F)(F)c1cccc(NC(=S)NCc2ccccc2)c1	-5.1	1.9	-88	63*	0.4
COc1ccc(N2C(=O)C(Cl)=C(NCc3ccccc3)C2=O)cc1	-3.5	0	96*	99*	0
O=C(COc1ccccc1)NCC(=O)Nc1ccc(S(=O)(=O)NCc2ccco2)cc1	x	0.4	57*	-8	1.1
COc1ccccc1-n1c(SCC(=O)Nc2ccc3c(c2)OCO3)nc2c(c1=O)SCC2	x	0.6	42	47	0.5
COc1ccc(NC(=O)CCCC(=O)OCC(F)(F)C(F)F)cc1	0.96	0.9	9	41	0.6
COc1ccc(-c2csc(NCCc3nc4cc(C(=O)NCCCO)ccc4n3Cc3ccc(C)cc3)n2)cc1	-0.57	x	x	x	x
CCOC(=O)c1cnc(SCc2nc(N)nc(Nc3ccc(F)cc3)n2)nc1N	-2.3	0.3	66*	72*	0.3
Cc1ccc(C(=O)NC(=S)NNC(=O)c2ccccc2[N+](=O)[O-])cc1	-8*	x	x	x	x
CSc1ccc(NC(=O)N2CCN(c3nc4ccccc4s3)CC2)cc1	1.7	0.6	37	36	0.6
SMILES	Cav3 T inh	CYP2C9 activ	CYP2C9 inh	CYP2C19 inhib	CYP2C19 act
COc1ccccc1NC(=O)CSc1nnc(-c2ccc(NC(C)=O)cc2)n1C	0.064	0.8	24	-5	1
O=C(NC1CC2CCCC(C1)N2C(=O)Nc1ccccc1)c1ccncc1 (centres undefined)	0.018	0.6	40	92*	0.1
O=C(O)c1ccc(CSc2nnc(COc3ccc(Cl)cc3Cl)o2)cc1	-9.2*	0.8	19	-1	1
Cc1ccc2nc(SCc3nnc(-c4ccccc4Br)o3)[nH]c2c1	-3.1	0.3	75*	83*	0.2
c1ccc2[nH]c(-c3ccnc4ccccc34)nc2c1	0.36	0.5	54*!	29	0.7
O=C(c1cccnc1)N1C2C=CC(C2)C1(C(F)(F)F)C(F)(F)F (centres undefined)	x	1.3	-34	-21	1.2
CCn1nnc(-c2ccccc2NS(=O)(=O)c2ccc(S(=O)(=O)N(C)C3CCCCC3)cc2)n1	-0.42	0.2	84*	17	0.8
COc1cc2cc(CN(C(=O)Nc3ccccc3)C3CCCC3)c(=O)[nH]c2cc1OC	1	0.4	55*	42	0.6
Cc1ccc(C)c2c1[nH]c1ccc([N+](=O)[O-])cc12	-0.48	0.4	61*	78*	0.2
Cn1ccnc1SCc1cn2cc(Br)ccc2n1	0.32	1	2	65*	0.4
COc1ccc(C2N=C(Nc3ccc(C)cc3)Nc3nc(C)cc(=O)n32)cc1 (centres undefined)	-3.2	0.9	10	6	0.9
CC1(C)CC(=O)C2=C(C1)OC(N)=C(C#N)C2C1CC=CCC1 (centres undefined)	0.18	x	x	x	x
CCc1ccc(N(C(C)=O)C2C=CS(=O)(=O)C2)cc1 (centres undefined)	-0.014	0.9	12	27	0.7
COc1ccc(S(=O)(=O)NCC(c2cccnc2)N2CCN(c3ccccc3)CC2)cc1C (centres undefined)	x	0.1	86*	73*	0.3
CSc1nsc(SCC(=O)Nc2ccc(Br)cn2)n1	-4.1	0.7	26	73*	0.3
Cc1cc2n(n1)C(c1cn(-c3ccccc3)nc1C)Nc1ccccc1-2 (centres undefined)	-2.5	0.6	42	20	0.8
CC(=O)c1ccc2c(c1)Nc1ccccc1S2	x	0.4	57*	12	0.9
Cc1cc(NC(=O)C(C)C)ncc1NC(=O)Cc1ccccc1	-4*	1	-5	-8	1.1
COc1ccc(OC)c(C(=O)c2coc3ccc(O)cc23)c1	-4.7*	0.3	73*	70*	0.3
COc1ccc(Nc2oc(COc3ccc(Cl)cc3)nc2C#N)cc1	-0.84	0.8	18	-2	1
FC(F)(F)c1nc(-c2cccs2)ncc1-c1nnnn1-c1ccc(Cl)cc1	-4.2	0.5	52*	-3	1
COc1ccc(S(=O)(=O)N(C)CC(=O)Nc2ccc(F)cc2)cc1	-0.039	2.2*	-120	45	0.5
CSc1nc(-c2ccco2)cc(-c2ccccc2)c1C#N	x	0.3	66*	25	0.8
COc1cc2c(cc1OC)CN(C(=O)c1ccc(OC)c(S(=O)(=O)N3CCOCC3)c1)CC2	1.6	0.8	21	7	0.9
COc1ccc(CCCNC(=O)CC#N)cc1OC	-0.66	1	-4	2	1
Cc1ccc(C)n1-c1ccc(N2CCOCC2)nc1	0.39	0.9	9	17	0.8
COC(=O)CCCC1=CC2=CC(=O)C(C)(OC(=O)c3cccs3)C(=O)C2=CN1C1CCCCC1 (centres undefined)	1.4	x	x	x	x
CC1Cc2ccccc2N1C(=O)CSc1nnc2c(n1)[nH]c1ccccc12 (centres undefined)	x	0.5	46	55*	0.4
CCn1nnc(NC(=O)C(C)Oc2ccc(Cl)cc2Cl)n1 (centres undefined)	-0.051	0.9	10	26	0.7
Cc1ccc(C)c(NS(=O)(=O)c2ccc(OCC(=O)NCc3ccco3)cc2)c1	-2.2	1	2	-5	1
